S2 tox: cell viability loss in ATXN counter-screen | S2 cells (HEK-293 line with an ATXN2-luciferase reporter) viability, CellTiter-Fluor protease fluorescence, 24 h | Potency, µM (highest dose often 56.7 µM), actives largely listed as cytotoxic | 400,000 tested, 0.49% active; note: potency is the fitted concentration of half-maximal effect; nearly all actives have a fitted effect of over 40% in size
HepG2 tox: counter-screen for TGF-b inhibitors: cytotoxicity in HepG2 cells; HepG2 CAGA-GFP viability, ATP luminescence, 18 h; Potency, µM (highest dose often 46.1 µM), for inactives: at the highest dose activity change, negative = cytotoxicity, hits mostly cytotoxic; 410,000 tested, 0.76% active; note: potency is the fitted concentration of half-maximal effect
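HepG2 CAGA-GFP cells (1000/well, DMEM with 1% FBS) received compound, then TGF-beta at 500 pg/mL final, and were incubated 18 hours at 37 degrees C. Viability was read by CellTiter-Glo luminescence. Media-only wells were set as complete cell-killing and DMSO as no toxicity.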
IL-1B inflam inh: inhibitors of inflammasome signaling (IL-1 beta secretion); THP-1 LPS/ATP IL-1B secretion, AlphaLISA, 16 h; active compounds read low; AID 743279; activity change, % at 57.5 µM; 360,000 tested, 4.7% active; in the data active = activity change below about -50%; inconclusive = mostly about -30% to -49%; note: % is set by controls: 0 for no effect and ±100 for the full control effect
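Secreted IL-1B measured by AlphaLISA bead assay after 16 h compound exposure of THP-1 cells; compounds (final up to 57.5 uM) added 1 h before LPS (250 ng/mL) and ATP (1.25 mM) stimulation; lower signal means less secretion.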
TGFb SMAD3 inh: TGF-b pathway inhibition; HepG2 CAGA-GFP TGF-b/SMAD3 reporter, GFP fluorescence, 18 h; TGF-beta stimulated, 500 pg/mL final; Potency, µM (doses to about 46.1 µM), without a hit: at the highest dose activity, negative = inhibition, usual class: inhibitors; 410,000 tested, 1.2% active; note: potency is the fitted concentration of half-maximal effect; % is set by controls: 0 for no effect and ±100 for the full control effect; nearly all actives have a fitted effect of over 65% in size
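Inhibition was scored as loss of TGF-beta-induced (500 pg/mL final, 18 hours, 37 degrees C) GFP in HEPG2 cells carrying a CAGA-GFP reporter, in DMEM with 1% FBS. Well GFP was summed per cell; Activity was normalised to unstimulated and stimulated DMSO wells, then concentration-response fitting.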
ATXN2 expr inh: inhibitors of ATXN2 expression; Potency, µM (series often up to 57 µM), inactives show top-dose activity change, negative = inhibition, most hits filed as inhibitors; AID 1745845; 360,000 tested, 0.72% active; HEK-293 ATXN2-luciferase reporter, luminescence, 24 h; note: potency is the fitted concentration of half-maximal effect; % is set by controls: 0 for no effect and ±100 for the full control effect; nearly all actives have a fitted effect of over 55% in size
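qHTS (up to 57 uM final) was run with 24 h compound exposure of reporter cells at 37 °C. Each well was multiplexed: SteadyGlo luminescence measured ATXN2-luciferase expression after a fluorogenic Gly-Phe-AFC viability readout (25 uM final).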
Starred values were filed as active, the others as inactive; i = inactive; ? = inconclusive; / = no result given; ! = a repeat was not active. The list is not random: actives were taken first. Their share in the collection is about 5.7%. Unless noted, calls come from the whole dose curve; as a rule, active = well fitted curve in the direction sought with a large enough effect; inconclusive = small, poorly fitted or top-dose-only effect, or another doubt; inactive = no such curve, though single readings can be large; an effect the other way counts as inactive or inconclusive.

SMILES	S2 tox	HepG2 tox	IL-1B inflam inh	TGFb SMAD3 inh	ATXN2 expr inh
Cn1c(CCN2CCOCC2)nc2cc(NS(=O)(=O)c3ccccc3)ccc21	i	1.3%	-18.5	-4.8%	1.6%
CCOC(=O)COc1ccc(S(=O)(=O)Nc2ccc(C)cc2)cc1	i	-38.5%	-7.6	-37.5%	3.5%
Cc1ccc(NC(=O)c2oc3ccc(S(=O)(=O)N4CCC5(CC4)OCCO5)cc3c2C)c(C)c1	/	-25.8%	/	?	/
O=C(COC(=O)c1ncc(Cl)c(Cl)c1Cl)Nc1cccnc1Cl	i	11.9%	-56.0*	3.6%	-3.0%
COc1ccc(-c2[nH]ncc2N=Nc2ccccc2)cc1	?	-31.4%	-67.9*	?	?
COc1ccccc1CNc1nc(NCCNC(C)=O)c2sccc2n1	i	-12.8%	86.8	32.9%	0.3%
CN(C)CCCN(C(=O)c1ccc(S(=O)(=O)N2CCc3ccccc32)cc1)c1nc2c(Cl)cccc2s1	i	-53.0%	-82.8*	?	?
OC[C@H]1O[C@@H](n2cnc3c2NC=NC[C@H]3O)C[C@@H]1O	i	/	/	/	/
CCCCCCN1C[C@@H](O)[C@H](n2cc(C3CC3)nn2)C[C@@H]1c1ccc(OC)cc1	i	-18.2%	16.0	-0.6%	4.8%
CCCCCCSc1ccc(-c2nc3ccc(C)cn3c2NCCCC)cc1OC	28.2µM*	/	-23.8	/	0.0%
O=C(O)c1ccc(OCCN2CCCCC2)cc1	i	/	/	/	12.8%
Nc1c(S(=O)(=O)c2ccccc2)c2nc3ccccc3nc2n1/N=C/c1cccc(O)c1	/	-68.2%	-71.8*	?	?
COc1ccc(CCNCC(O)COc2c(C)cccc2C)cc1OC (stereo unspecified)	i	-21.6%	-67.1*	0.1%	-16.5%
CCCCn1c2ccc(C)cc2c2nnc(SCCN3CCCCC3)nc21	?	-35.0%	-78.4*	-26.1%	-19.8%
COc1ccccc1-n1cc(CN2CCC3(CCC(CNC(=O)c4ccccc4)O3)CC2)cn1 (stereo unspecified)	i	/	/	/	/
O=C(N/N=C/c1cc(O)ccc1Br)c1cccnc1	?	-48.7%	174.7	-26.8%	2.82µM*
CC(C)C(c1nnnn1C(C)(C)C)N1CCC(Cc2ccccc2)CC1 (stereo unspecified)	?	1.6%	-76.4*	-32.2%	-6.8%
CC(=O)N(C(C)=O)c1ncnc2c1c(-c1ccc(Cl)cc1)nn2C(C)(C)C	?	-35.8%	-83.2*	?	?
O=C(/C=C/c1ccccc1Cl)Nc1nc(-c2cccs2)ns1	/	-22.8%	/	?	/
COc1ccc(NC(=O)Cn2c(=O)n(C(C)C)c(=O)c3oc4ccccc4c32)cc1Cl	/	-4.9%	/	?	/
CCSc1ncc(Cl)c(C(=O)Nc2ccccc2)n1	i	4.0%	18.6	18.1%	16.1%
COc1ccccc1C1CN(Cc2cccc3c2OCO3)Cc2ccccc2O1 (stereo unspecified)	i	/	/	/	/
CCc1cccc2c(C(=O)COC(=O)[C@@H]3CC(O)CN3S(=O)(=O)c3ccccc3[N+](=O)[O-])c[nH]c12 (stereo partly specified)	i	-1.7%	-76.4*	-0.5%	-9.5%
COc1ccc(NC(=O)CCS(=O)(=O)c2nc(-c3ccc4c(c3)OCO4)cc(C(F)(F)F)n2)cc1OC	?	-21.3%	/	-8.4%	?
CCc1cc(C(c2ccc(OC)c(OC)c2)N2CCOCC2)c(NC(=O)c2ccccc2)s1 (stereo unspecified)	i	-26.7%	-124.4*	?	21.5%
SMILES	S2 tox	HepG2 tox	IL-1B inflam inh	TGFb SMAD3 inh	ATXN2 expr inh
Cc1ccc(CNC(=O)c2cccn2-c2nnc(N3CCCCC3)s2)cc1	/	-38.8%	/	7.94µM*	/
CC(C)C[C@H](CO)Nc1nc(Nc2cccc(Cl)c2)c2ncn(C(C)C)c2n1	22.4µM*	-57.8%	31.0	?	?
Cn1c2ccccc2c2c(C(=O)O)cn(C3CCCC3)c(=O)c21	i	-20.5%	14.5	?	-19.6%
CC(C)CC(NC(=O)CCl)c1ccccc1 (stereo unspecified)	i	-3.2%	-6.0	-2.8%	4.6%
CC1C/C(=N\Nc2ccc(S(N)(=O)=O)cc2[N+](=O)[O-])CC(C)(C)C1 (stereo unspecified)	i	-95.2%	-79.2*	?	-8.3%
CCOc1ccccc1CNCc1cccn1-c1nnc(N2CCN(c3ccccc3)CC2)s1	?	-82.7%	/	?	17.8µM*
CCCCOC(=O)Cn1nnc2sc(-c3ccccc3)cc2c1=O	i	-19.4%	/	-22.0%	5.2%
CCOC(=O)C1CCN(c2c(C(=O)c3ccc(C)cc3)cnc3ccc(F)cc23)CC1	i	-9.2%	/	-27.4%	3.8%
COc1ccc(CC(N)c2csc(NC(=O)c3ccc(F)cc3)n2)cc1 (stereo unspecified)	i	-28.9%	-54.1*	?	-14.0%
Cc1ccc(-c2nnc(N3CCC(C)CC3)c3ccccc23)cc1C	i	-20.3%	-94.7*	?	?
c1ccc(-c2csc(Nc3ccccn3)n2)cc1	i	-16.6%	-55.1*	-15.4%	40.7%
COc1cccc(C(=O)Nc2cccc(NC(=O)c3ccc(Cl)cc3Cl)c2)c1	/	-31.8%	/	?	/
CN(C)Cc1cc2ccccc2c2c1COC2	i	-17.5%	?	1.5%	-6.8%
CC(C)Oc1cc(NC(=O)CSCC(=O)Nc2cccc(C(F)(F)F)c2)c(Cl)cc1Cl	?	-87.1%	-7.9	11.2µM*	?
CC12CCC(C/C1=N\N=C1\NC(=O)/C(=C\c3ccc(Cl)cc3)S1)C2(C)C (stereo unspecified)	i	-5.7%	-57.4*	0.0%	4.9%
Cc1cccc(N(CC(=O)NC2CCCCC2)C(=O)c2ccc(C)s2)c1	i	4.7%	?	-29.4%	0.2%
COc1ccccc1-c1nn2c(-c3cc(C)[nH]n3)nnc2s1	/	0.0%	/	-2.9%	/
OC(CNCCC(c1ccccc1)c1ccccc1)COc1ccccc1 (stereo unspecified)	?	-109.1%	-104.8*	?	?
COc1cccc(CN2CCC3(CCC(CNC(=O)c4ccco4)O3)CC2)c1OC (stereo unspecified)	i	/	/	/	/

Screening results (PubChem BioAssay)
